In PubChem BioAssay (NCI):
This is part of a sample that, as a whole, favours compounds with a hit. Of some 83,000 tested, about 20% had one in any assay.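 The endpoint reported here, percent growth, reads 100 for growth as untreated, 0 for no net growth and -100 for all cells dead.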 Calls of active or inactive are those of the source. How the source made its calls: active means growth percent below 10; inactive means the rest.

Key:
Experiment in all cases: NCI-60 one-dose screen, 48 h (100 = growth as untreated, 0 = no growth, -100 = all killed)
Settings in all cases: 10 µM unless noted
[1] = tested on: SK-MEL-2 melanoma
[2] = tested on: EKVX NSCLC
[3] = tested on: SN12C renal
[4] = tested on: UO-31 renal
[5] = tested on: TK-10 renal
[6] = tested on: ACHN renal
[7] = tested on: CAKI-1 renal
[8] = tested on: A498 renal
[9] = tested on: CCRF-CEM leukemia
[10] = tested on: MOLT-4 leukemia

Measured: growth

N#CSCc1cc(Cl)c(CSC#N)cc1Cl
active: [9] 2.13%
inactive: [1] 96.5% | [2] 104% | [3] 41.5% | [4] 41.9% | [5] 94% | [6] 45.3% | [7] 38.3% | [8] 104% | [10] 17.7%

Cc1cccc(CN(Nc2ccccc2)c2ccccc2)n1
inactive: [1] 115% | [2] 79.4% | [3] 97.8% | [4] 91.8% | [5] 108% | [6] 102% | [7] 87.3% | [8] 98% | [9] 91.2% | [10] 91.1%

O=C(/C=C/c1ccc([N+](=O)[O-])cc1)c1cccc(Nc2nc(Nc3ccccc3)nc(Nc3ccccc3)n2)c1
inactive: [1] 37.5% | [2] 65.1% | [3] 89.1% | [4] 38.9% | [5] 66.3% | [6] 80% | [7] 72.5% | [8] 70% | [9] 46.2% | [10] 46.4%

CC/C(=C(/c1ccc(Cl)cc1)c1ccc(OCCN(CC)CC)cc1)c1ccc(OC)cc1
inactive: [1] 89.5% | [2] 62.2% | [3] 67.5% | [4] 67.5% | [5] 64.9% | [6] 79.4% | [7] 77% | [8] 104% | [9] 24.3% | [10] 19.7%

O=C(Nc1cccc2c1C(=O)c1cccc(NC(=O)c3ccc(C(=O)Nc4cccc5c4C(=O)c4cccc(NC(=O)c6ccccc6)c4C5=O)cc3)c1C2=O)c1ccccc1
inactive: [1] 73.1% | [2] 86.5% | [3] 96.6% | [4] 72.9% | [5] 121% | [6] 99.9% | [7] 108% | [8] 117% | [9] 115% | [10] 75.2%

O=C1NCCS(=O)(=O)/C1=C\C=C\c1cccc(C(F)(F)F)c1
inactive: [1] 54.8% | [2] 82.3% | [3] 24.3% | [4] 26.8% | [5] 33.6% | [6] 12.7% | [7] 55.4% | [8] 56.9%
active: [9] 0.774% | [10] 8.72%

CN1CCN(Cn2nc(-c3cc(Cl)cc(Cl)c3Cl)oc2=S)CC1
inactive: [1] 95.3% | [2] 102% | [3] 93.9% | [4] 138% | [5] 110% | [6] 98.1% | [7] 59.5% | [8] 95% | [9] 272% | [10] 122%

C=CCNc1ccc2c3c(cccc13)C(=O)N(CC=C)C2=O
inactive: [1] 116% | [2] 99.2% | [3] 97.6% | [4] 71.5% | [5] 97.3% | [6] 84.3% | [7] 72.9% | [8] 89.7% | [9] 83% | [10] 93.8%

COc1cc(CNC(=O)CCCC/C=C/C(C)C)ccc1OCc1cn(-c2ccc(C(F)(F)F)cc2)nn1
inactive: [1] 95.1% | [2] 88.3% | [3] 20.5% | [4] 70.5% | [5] 92.8% | [6] 90.2% | [7] 80.4% | [8] 85.8% | [9] 68.8% | [10] 80.3%

CC(C)(C#N)c1cc(C(=O)Nc2cc(Nc3ncccc3-c3ncnc4nc[nH]c34)ccc2F)cc(C(F)(F)F)c1
active: [1] 5.07% | [8] -24.9%
inactive: [2] 62.8% | [3] 55.2% | [4] 17.5% | [5] 68.5% | [6] 44.4% | [7] 24.3% | [9] 57% | [10] 57.6%

O=C1CCC(C(=O)N/N=C/c2ccc([N+](=O)[O-])cc2)N1 (stereo not given)
inactive: [1] 102% | [2] 102% | [3] 103% | [4] 83.4% | [5] 93% | [6] 101% | [7] 93% | [8] 106% | [9] 97% | [10] 102%

COc1ccc(N2C(=O)/C(=C/C(Cl)=C/c3ccc([N+](=O)[O-])cc3)SC2=S)cc1
inactive: [1] 37.4% | [8] 63.2%
active: [2] -3.04% | [3] -3.33% | [4] -97.7% | [5] -26.7% | [6] -68% | [7] 0.845% | [9] 0.216% | [10] 2.36%

O=C1c2cccnc2C(=O)c2c1c(C(=O)OCCCN1CCOCC1)c1ccccn21
inactive: [2] 19.6% | [5] 21.9%
active: [1] -57.5% | [3] -19.3% | [4] -42.6% | [6] -37.3% | [7] -11.4% | [8] -20.2% | [9] -5.87% | [10] 0.0972%

CN(C)C(=S)NN=C(c1ccccn1)c1ccccn1
active: [2] -15.7% | [5] 6.04% | [8] -11% | [9] -34.3% | [10] -2.95%
inactive: [1] 13.4% | [3] 28.5% | [4] 20.7% | [6] 16.8% | [7] 30%

CC(C)(C)[C@H](OCc1cn([C@H]2C[C@@H](O)[C@@H](CO)O2)c(=O)[nH]c1=O)c1ccc(C#Cc2ccccc2)cc1[N+](=O)[O-]
inactive: [1] 81.3% | [2] 67.4% | [3] 88.5% | [4] 72% | [5] 61.7% | [6] 77.4% | [7] 79.3% | [8] 95% | [9] 72.2% | [10] 57.6%

COc1cccc(C2C(C#N)=C(N)Oc3c2ccc2ccccc32)c1 (stereo not given)
active: [9] 8.64%
inactive: [1] 40% | [2] 53.1% | [3] 24.2% | [4] 43% | [5] 62% | [6] 25.8% | [7] 30.1% | [8] 45.1% | [10] 12.3%

COc1cccc(-c2nn(-c3ccccc3)cc2-c2ccnc(-c3cccnc3)c2)c1
inactive: [1] 87.4% | [2] 93.3% | [3] 101% | [4] 62.1% | [5] 104% | [6] 92.6% | [7] 102% | [8] 98.6% | [9] 99% | [10] 88.1%

CC1OC(C(=O)N2CCN(CCO)CC2)CC1COC1CCCCC1 (stereo not given)
inactive: [1] 107% [50 µM] | [2] 99.8% [50 µM] | [3] 92.1% [50 µM] | [4] 70.4% [50 µM] | [5] 129% [50 µM] | [6] 94.3% [50 µM] | [7] 85.3% [50 µM] | [8] 126% [50 µM] | [9] 106% [50 µM] | [10] 97.1% [50 µM]

CCC(=C(c1ccc(OCCN(CC)CC)cc1)c1ccc(OCCN(CC)CC)cc1)c1ccc(Cl)cc1
inactive: [2] 77.1% | [8] 43.3%
active: [1] -44.9% | [3] -77% | [4] -81.2% | [5] -79.3% | [6] -90.2% | [7] -89.4% | [9] -65.3% | [10] -60.1%

CC(C)n1nc(-c2ccc3oc(N)nc3c2)c2c(N)ncnc21
active: [1] -19.5% | [2] -27.2% | [3] 3.13% | [4] -20.9% | [5] -30.4% | [6] -14% | [7] 2.4% | [8] -50.4% | [10] 6.39%
inactive: [9] 11.7%

CCOC(=O)c1c(NC(=S)Nc2ccc([N+](=O)[O-])cc2)sc2c1CCCCC2
inactive: [1] 66.6% | [2] 79.2% | [3] 55.7% | [4] 76.2% | [5] 85.9% | [6] 84.6% | [7] 79.1% | [8] 49.8% | [9] 64% | [10] 72.9%

Cn1ccnc1C(=O)/C=C/c1ccc(C(=O)Nc2c(F)c(F)c(F)c(F)c2F)cc1
active: [3] 6.49% | [4] -81.7% | [6] -43% | [7] 8.22% | [9] 2.63% | [10] 2.64%
inactive: [1] 96.2% | [2] 25% | [5] 20.4% | [8] 76.7%

CC(=O)CC(=O)c1ccccc1.[Cu+2]
inactive: [1] 107% | [2] 99.4% | [3] 105% | [4] 94.5% | [5] 103% | [6] 104% | [7] 101% | [8] 141% | [10] 91.7%
active: [9] -10.7%

CCOC(=O)CC1C(CNC(=O)NC)OC(n2cnc3c(NC(=O)Nc4ccccc4)ncnc32)C1O[Si](C)(C)C(C)(C)C (stereo not given)
inactive: [1] 54.3% | [2] 63.7% | [3] 60.7% | [4] 57% | [5] 43.5% | [6] 68.7% | [7] 81.6% | [8] 71.3% | [9] 49.9% | [10] 50.1%

CN(Cc1ccccc1)c1nc(Cl)c(C2CC(c3ccc(Cl)cc3)=NN2c2cc(Cl)cc(Cl)c2)s1 (stereo not given)
inactive: [1] 104% | [2] 94.4% | [3] 106% | [4] 96.9% | [5] 117% | [6] 102% | [7] 84.4% | [8] 111% | [9] 95.1% | [10] 110%

Cc1cc([N+](=O)[O-])ccc1NC(=O)c1ccc2c(c1)nc(-c1ccccc1)n2C1CCCCC1
inactive: [1] 87.4% | [2] 73% | [3] 98.6% | [4] 62.4% | [5] 84.3% | [6] 89.6% | [7] 70.3% | [8] 122% | [9] 68.5% | [10] 52%
